Compounds without any hit were thinned out: in the full panel of roughly 79,000, 15% have a hit. Rule as the data show it: active = growth inhibition above about 70%; inactive = the rest.
How the values were obtained:
[1] = NCI Yeast Anticancer Drug Screen. Data for the rad50 strain (AID 155);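 also: 0% = growth of vehicle-only cultures of the same strain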; conditions: S. cerevisiae rad50 strain growth inhibition; at 50.0 µM; stronger effect = higher value
Summary of the method: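 Yeast carrying a defined DNA repair defect were exposed to test compounds, and growth was compared with vehicle-treated controls to give percent inhibition.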

[2] = NCI Yeast Anticancer Drug Screen. Data for the mec2-1 strain (AID 157); conditions: S. cerevisiae mec2-1 strain, at 50.0 µM, stronger effect = higher value
Summary of the method: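 Strain: mec2-1 (DNA repair/cell cycle alteration). Compound exposure, then growth measured; inhibition expressed relative to vehicle.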

[3] = NCI Yeast Anticancer Drug Screen. Data for the sgs1 mgt1 strain (AID 161);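 also: 0% = growth of cultures given vehicle only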; conditions: S. cerevisiae sgs1 mgt1 strain, at 50.0 µM, stronger effect = higher value
Summary of the method: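 Test agents were incubated with a DNA-repair-mutant yeast strain. Growth was then read and compared against vehicle-treated controls.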

[4] = NCI Yeast Anticancer Drug Screen. Data for the cln2 rad14 strain (AID 165);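 also: 0% = growth equal to vehicle treated cultures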; conditions: S. cerevisiae cln2 rad14 strain, at 50.0 µM, stronger effect = higher value
Summary of the method: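 Compounds are applied to the cln2 rad14 yeast strain, and growth is then compared with that of vehicle-treated cultures to give inhibition.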

[5] = NCI Yeast Anticancer Drug Screen. Data for the bub3 strain (AID 167); conditions: S. cerevisiae bub3 mutant strain, at 50.0 µM, stronger effect = higher value
Summary of the method: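 Compounds were applied to a genetically altered yeast strain carrying a cell-cycle control defect. Growth inhibition was scored against vehicle-treated controls.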

[6] = NCI Yeast Anticancer Drug Screen. Data for the mlh1 rad18 strain (AID 175); conditions: S. cerevisiae mlh1 rad18 strain growth inhibition; at 50.0 µM; stronger effect = higher value
Summary of the method: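 Read-out is yeast growth inhibition, calculated against vehicle-only controls. The compound was applied to a strain engineered with DNA damage repair alterations.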

Measured: growth inhibition

C/C(=C\c1cc(Cl)ccc1OCC(=O)O)[N+](=O)[O-]
inactive: [1] 38.1% | [2] 56.1% | [3] 44.5% | [4] 26.9% | [5] 40.8% | [6] 56.2%

CC1NC(=O)NC1CCCCCC(=O)O (stereo not drawn)
inactive: [1] 8.3% | [2] 11.4% | [3] 13.8% | [4] 12.5% | [5] 4.6% | [6] 17.3%

CC(=O)N(C)c1ccc([N+](=O)[O-])cc1
inactive: [1] 21.8% | [2] -5.6% | [3] 21.2% | [4] 26.2% | [5] 24.4% | [6] 1.3%

O=C(c1ccccc1)C1CCC1
inactive: [1] 22.6% | [2] -5.25% | [3] 10.2% | [4] -17.5% | [5] 7.95% | [6] 6.75%

COc1ccccc1C1OC2=Nc3cc(C)c(C)cc3NC2C1=O (stereo not drawn)
inactive: [1] 11.1% | [2] -9.95% | [3] -1.95% | [4] -9.25% | [5] -21.1% | [6] 5.95%

CCOC(=O)/C(=C/c1ccc(OC)cc1)N(CC)CC
inactive: [1] -45.8% | [2] -22.7% | [3] -17.4% | [4] 0.5% | [5] -19.1% | [6] -20.4%

c1csc(-c2cc(-c3cc(-c4cccs4)[nH]n3)n[nH]2)c1
inactive: [1] 9.4% | [2] -11.2% | [3] 6.35% | [4] -2.7% | [5] -3.05% | [6] 2.6%

COc1ccc(C)cc1OC
inactive: [1] 26.3% | [2] 12.9% | [3] 1.3% | [4] 0.6% | [5] -8.2% | [6] -5.65%

N/N=C(/Cc1ccccc1)NNC(N)=S
inactive: [1] 1.95% | [2] -13.7% | [3] -26.6% | [4] -4.2% | [5] -12% | [6] -0.45%

c1cc[n+](C2c3ccccc3C([n+]3ccccc3)c3ccccc32)cc1 (stereo not drawn)
inactive: [1] 25.2% | [2] 18.8% | [3] 16.9% | [4] -23.9% | [5] 28% | [6] 41.5%

C=CC(O)CCC (stereo not drawn)
inactive: [1] -8.4% | [2] -41% | [3] -16.8% | [4] 1.3% | [5] -1.6% | [6] -2.7%

N#C/C(=C\c1cc(O)c(O)c(O)c1)C(N)=O
inactive: [1] 29.8% | [2] -14.8% | [3] 24.6% | [4] 2.6% | [5] 25.7% | [6] 35.5%

CNS(=O)(=O)c1ccc(Cl)c(Cl)c1
inactive: [1] -43.2% | [2] -5.1% | [3] -13.5% | [4] -55% | [5] -25.4% | [6] -40.9%

CC(C)=C(NC(=O)c1ccccc1)C(=O)O
inactive: [1] 14.1% | [2] 0.35% | [3] -5.25% | [4] 22% | [5] -2.7% | [6] 12.9%

CCOC(=O)C/C(C)=N\O
inactive: [1] 4.05% | [2] -11.3% | [3] 7.9% | [4] 8.45% | [5] 9.15% | [6] 2.4%

COC(=O)c1cccnc1
inactive: [1] 6.65% | [2] -3.85% | [3] -0.35% | [4] 7.2% | [5] -23.8% | [6] -1.2%

Cc1cc(=O)cc(C)n1-c1ccccc1
inactive: [1] 11.9% | [2] -5.75% | [3] -15.4% | [4] 0.25% | [5] 12.1% | [6] 19.2%

CCCCOC(OCCCC)c1ccccc1
inactive: [1] -26.5% | [2] -9.5% | [3] 20.7% | [4] -18.6% | [5] -1.8% | [6] 12.2%

COc1ccccc1N=Nc1c(O)ccc2cc(S(=O)(=O)O)ccc12
inactive: [1] -14.7% | [2] 6.9% | [3] 6.75% | [4] 9.95% | [5] -2.75% | [6] -13.2%

CC(=O)Nc1cccc(Cl)c1C
inactive: [1] 17.6% | [2] 11.7% | [3] 1.35% | [4] 4.9% | [5] 8.85% | [6] -0.35%

CC(C)(O)C#CC#CC(C)(C)O
inactive: [1] 30.9% | [2] 4.2% | [3] 5.4% | [4] 3.8% | [5] -41% | [6] -0.55%

CCn1c(=O)n(C)c2c(=O)n(C)c(=O)n(C)c21
inactive: [1] 21.6% | [2] -3.8% | [3] -13.3% | [4] 1% | [5] 1.4% | [6] 2.2%

CC12CC3CC1C(C(=O)O2)C3C(=O)O (stereo not drawn)
inactive: [1] -20.6% | [2] -27.5% | [3] -25.8% | [4] 5.85% | [5] -7.2% | [6] -8.8%

OCc1cccc2ccccc12
inactive: [1] 27.6% | [2] 25.9% | [3] 13.9% | [4] -27.4% | [5] 3.6% | [6] 24.5%

O=C1NC(=O)C2C(=O)NC(=O)C1C21CCc2ccccc21 (stereo not drawn)
inactive: [1] -8.5% | [2] -16.6% | [3] -23.5% | [4] -4.25% | [5] -41.9% | [6] -7.45%

O=C(O)C(O)c1ccccc1 (stereo not drawn)
inactive: [1] 20.2% | [2] -7.65% | [3] -5.7% | [4] -48% | [5] 11.3% | [6] 10.7%

CCN(CC)C(=O)/C=C(/C)c1ccccc1
inactive: [1] -12.6% | [2] -2.65% | [3] -22.2% | [4] -6.95% | [5] 4.25% | [6] -29.8%

CCC/C=C(\C)C(C)(C#N)C(=O)OCC (stereo not drawn)
inactive: [1] 3.1% | [2] -8.45% | [3] 10.8% | [4] -1.35% | [5] -17.7% | [6] -29.9%

Cc1c(C(=O)O)c(=O)n(-c2ccccc2)n1C
inactive: [1] 3.1% | [2] -10.2% | [3] -8.75% | [4] 11% | [5] -16.9% | [6] 13.6%

Cc1cc(NC(=O)CSCC(=O)O)no1
inactive: [1] -19.2% | [2] -34.5% | [3] -2.45% | [4] 7.8% | [5] -7.8% | [6] -2.75%

O=C(Cc1ccc(OCc2ccccc2)cc1)NCc1ccc2c(c1)OCO2
inactive: [1] 3.2% | [2] -5.5% | [3] -1.2% | [4] -10.8% | [5] 17.5% | [6] -9.5%

COc1cc(C2NC(=O)C(C#N)=C(Nc3cccc(C)c3)S2)ccc1O (stereo not drawn)
inactive: [1] -2.7% | [2] -18.8% | [3] 13.4% | [4] 1% | [5] -6.15% | [6] -16.9%

O=S(=O)(O)c1ccc(O)c2ccccc12
inactive: [1] -12.6% | [2] 19.4% | [3] 0% | [4] -30.1% | [5] 11.7% | [6] 56.2%

O=C(CCNNC(=O)c1ccncc1)NCc1ccccc1
inactive: [1] 8.25% | [2] 11.6% | [3] 11.9% | [4] -46% | [5] -9.8% | [6] 7.3%

C/C(=C\c1ccc([N+](=O)[O-])cc1)C(=O)O
inactive: [1] 23.6% | [2] 23.1% | [3] 19.2% | [4] 12.2% | [5] 31.4% | [6] 47.5%

Oc1ccc(Cc2ccccc2)c2cccnc12
inactive: [1] -27.7% | [2] -8.6% | [3] -12.7% | [4] -19.4% | [5] -17.1% | [6] 34.6%

Clc1ccc(-c2n[nH]c3c2Cc2ccccc2-3)cc1Cl
inactive: [1] -5.1% | [2] -10.8% | [3] 16.4% | [4] 16.4% | [5] 11.8% | [6] 7.45%

Cc1ccc(C)n1-c1ccsc1C(=O)NNC(=O)CCl
inactive: [1] -13.8% | [2] -17.8% | [3] 2.25% | [4] 22.9% | [5] -14.5% | [6] -3.85%

CCOC(=O)C(O)C(O)C(=O)OCC (stereo not drawn)
inactive: [1] 21.4% | [2] -15.8% | [3] -29.3% | [4] -16.7% | [5] -2.85% | [6] 7.85%

CCCCC1(CC)COC(CCC)OC1 (stereo not drawn)
inactive: [1] 26.4% | [2] 2.15% | [3] 12.7% | [4] -22.6% | [5] -12.2% | [6] 11.5%

COc1cc(OC)c2ccc(=O)oc2c1
inactive: [1] 27.2% | [2] 8.4% | [3] 16.1% | [4] 6.75% | [5] 38.5% | [6] 24.1%

CCOc1ccc2[nH]c(=S)sc2c1
inactive: [1] 35.5% | [2] 12.9% | [3] 29.9% | [4] 15.5% | [5] -1.5% | [6] 21.4%

CCOC(=O)Nc1cc2c(c(N)n1)N=C(c1ccccc1)CO2
inactive: [1] 37.5% | [2] 27.7% | [3] 34% | [4] 16.5% | [5] 14.8% | [6] -21.9%

Reference: PubChem BioAssay (NCI)
